# Hit rate of the full screen: of about 580,000 compounds, about 6,100 (1.1%) were called active. Inconclusive results (about 15%) are left out. The entries come from a sample that favours actives as a whole. Unmarked numbers belong to inactive results. The call rests on the fitted dose curve; in most records, active means well fitted inhibition curve with a large enough effect; inconclusive means small, poorly fitted or top-dose-only effect, or another doubt; inactive means no such curve, though single readings can be large or run the other way.
# Molecular target: Polyunsaturated fatty acid lipoxygenase ALOX12 (Homo sapiens) (UniProt P18054)
# Assay: Primary qHTS assay for inhibitors of human arachidonate 12S-lipoxygenase (ALOX12): Round 2
# Settings: purified 12hLO, xylenol orange hydroperoxide absorbance; series mostly up to 108 µM; activity change, negative = inhibition: at the top concentration
# Summary of the method: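 Purified human 12hLO at 150 nM in 25 mM Hepes, 0.01% Triton X-100, pH 7.0, preincubated 15 min at room temperature with compound. Reaction started with 40 uM arachidonic acid, 30 min at room temperature. Hydroperoxide measured by Fe-xylenol orange, 573/405 nm absorbance ratio.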
# On the % scale 0 is the no-effect control and ±100 the full control effect; potency means the concentration at half of the fitted maximal effect.
# Polyunsaturated fatty acid lipoxygenase ALOX12 (Homo sapiens), sequence (P18054 whole entry, looked up): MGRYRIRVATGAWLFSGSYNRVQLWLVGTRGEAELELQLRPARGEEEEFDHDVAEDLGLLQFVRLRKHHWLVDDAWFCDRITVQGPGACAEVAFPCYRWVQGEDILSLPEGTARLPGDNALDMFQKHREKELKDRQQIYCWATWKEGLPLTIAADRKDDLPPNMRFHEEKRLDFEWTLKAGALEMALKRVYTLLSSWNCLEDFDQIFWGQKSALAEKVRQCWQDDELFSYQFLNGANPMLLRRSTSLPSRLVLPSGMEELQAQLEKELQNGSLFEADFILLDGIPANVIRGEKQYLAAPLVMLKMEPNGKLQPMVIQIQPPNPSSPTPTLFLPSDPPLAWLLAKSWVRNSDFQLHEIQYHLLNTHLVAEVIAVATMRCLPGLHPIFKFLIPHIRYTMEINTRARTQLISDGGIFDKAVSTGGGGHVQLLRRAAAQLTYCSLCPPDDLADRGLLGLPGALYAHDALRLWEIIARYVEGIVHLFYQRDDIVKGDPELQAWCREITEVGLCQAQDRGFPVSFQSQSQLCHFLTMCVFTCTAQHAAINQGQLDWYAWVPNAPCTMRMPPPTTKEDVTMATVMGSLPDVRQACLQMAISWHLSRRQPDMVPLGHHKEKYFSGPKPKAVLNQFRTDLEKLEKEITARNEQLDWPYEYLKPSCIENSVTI
Structure (SMILES),"activity change, negative = inhibition",Potency
CSCCC(=O)NCc1ccccc1F,-2.18%,
CNC(NC(=O)c1ccc(C)cc1)C(Cl)(Cl)Cl (stereo unspecified),3.19%,
CCOc1ccc(NC(=O)Nc2ccc(CN3CCOCC3)cc2)cc1,-0.148%,
O=C(Nc1nc(-c2ccncc2)cs1)C1COc2ccccc2O1 (stereo unspecified),,14.1 µM (active)
C=CCNCc1ccc(Cl)c(Cl)c1,-1.75%,
O=C(CSc1ncnc2sccc12)c1ccc2c(c1)OCCCO2,11.2%,
Cc1noc(C)c1C(=O)N1CCCC2(Cc3ccccc3CN2C(=O)C2CCCC2)C1 (stereo unspecified),2.72% [at 12.5 µM],
COc1ccc(OCc2n[nH]c(=S)n2N)cc1,,15.8 µM (active)
CCn1nc(C)cc1-c1nn2c(-c3cccc(Cl)c3Cl)nnc2s1,62.2%,
CCc1c(C(=O)O)csc1C,4.31%,
CNC(=O)c1ccc(NC(=O)CCn2c(=O)oc3cc(S(=O)(=O)N4CCCC4)ccc32)cc1,,35.5 µM (active)
O=C(COC(=O)c1cnccn1)Nc1cccc2ccccc12,-1.25%,
OCCCNC(=S)Nc1ccccc1F,0.703%,
O=S(=O)(NC1CC1)c1ccc2c3c(cccc13)CC2,8.58%,
CC(C)C(=O)Nc1ccc(-c2nc3ccccc3o2)cc1,-38.4%,
O=C(NCCc1nc2ccccc2[nH]1)c1ccc(N2CCCN(Cc3cccc(F)c3)C2=O)cc1,5.35%,
COc1ccc(S(=O)(=O)N2CCC(C(=O)Nc3cccc(C)c3)CC2)c2cccnc12,26.8%,
CC1(C(=O)NS(=O)(=O)C2CC2)CCCN(C(=O)CSc2ccccc2)C1 (stereo unspecified),2.48%,
CN(C)S(=O)(=O)c1ccc(C(=O)NCCN=C2NS(=O)(=O)c3ccccc32)cc1,1.56%,
COC(=O)CN1C(=O)C(O)=C(C(C)=O)C1c1ccc([N+](=O)[O-])cc1 (stereo unspecified),-12.7%,
O=C(CC(NC(=O)c1ccccc1)c1ccccc1)NC12CC3CC(CC(C3)C1)C2 (stereo unspecified),56.1%,
Cc1ccccc1-c1cc(=O)c2cc(NC(=O)c3ccccc3F)ccc2o1,12.3%,
O=C(NCCn1c(-c2ccccc2)nc2ccccc21)NCc1ccccc1,1.71%,
CCc1sc(C(=O)NC(C)C)cc1C,-26.1%,
Cc1cc2nc(-c3ccccc3)c(-c3ccccc3)nc2cc1C,-2.87%,
O=C(NC1CCN(CCCc2nc3ccccc3o2)CC1)C1CCCCC1,-5.42%,

Structure (SMILES),"activity change, negative = inhibition",Potency
CC(C)C[C@@H]1N[C@H](C(=O)NCc2ccc(F)cc2)Cc2cn(C)c3cccc1c23,23.5% [at 176 µM],
CCOC(=O)C(NC(=O)CC(C)C)(Nc1sc2c(c1C(N)=O)CCCC2)C(F)(F)F (stereo unspecified),0.0335%,
O=C(NCc1ccccc1)c1cccc(NC(=O)C2CCCCC2)c1,-2.41%,
CCn1nc(C)c(CNC(=O)Nc2cc(Cl)ccc2OC)c1C,23.7%,
Cc1nc(SC(C)C(=O)Nc2cccc(C#N)c2)n(CC(C)C)c1C (stereo unspecified),1.37%,
COc1ccc(Oc2ccc(NC(=O)Cn3ncc4ccc(OC)c(OC)c4c3=O)cc2)cc1,6.84%,
COc1ccc(CC(=O)NC(CCSC)c2nc3ccccc3[nH]2)cc1 (stereo unspecified),60.5%,
CCOC(=O)c1cc(NCc2c(Cl)cccc2Cl)ccc1N1CCOCC1,2.88%,
O=C(NC(=O)c1ccccc1N1CCCCC1)Nc1ccc(Br)cc1,5.64%,
COc1cc(CN2C[C@@H](CO)[C@H](c3nc(C)no3)C2)ccc1F,24.8%,
O=C1C(=O)N(CCCN2CCOCC2)C(c2ccc([N+](=O)[O-])cc2)/C1=C(\O)c1ccc2c(c1)OCCO2 (stereo unspecified),-19.6%,
CC(C)N1C(=O)C2(CCCC2)C1C(=O)Nc1ccc2c(c1)N(C)CCC2 (stereo unspecified),71.1%,
CC(C)c1nnc(CN2CCOc3c(O)cc(-c4cccc(Cl)c4)cc3C2)o1,4.28%,
CCOC(=O)c1c(C)c(CCC(=O)NCCN2CCOCC2)c(C)n1C,-3.28%,
COCCn1c(SCc2cccc(Br)c2)nnc1-c1ccccc1,0.725%,
COC(=O)C1=C(C)N(Cc2ccccc2C(F)(F)F)C(=NCc2ccc(OC)cc2)NC1c1cccc(C(F)(F)F)c1 (stereo unspecified),-22.5%,
CCOC(=O)N1CCN(C(=S)Nc2ccc(C)cc2C)CC1,0.181%,
Cc1ccc2[nH]cc(C(C(=O)O)N3CCN(c4ccccc4)CC3)c2c1 (stereo unspecified),69.7%,
Cn1cc(C(=O)N2CCC(C(N)=O)CC2)c2ccccc21,-6.34%,
COc1cc(C(=O)Nc2ccc(C(=O)O)cc2)c2ccccc2n1,-3.94%,
COc1ccc(S(=O)(=O)Nc2nc3ccccc3nc2Nc2cccc(C)c2)cc1,0.128%,
COc1ccc2nc(SC3CC(=O)N(c4ccc(F)cc4)C3=O)nc(C)c2c1 (stereo unspecified),0.607%,
CCOc1ccc(S(=O)(=O)N2CCC(C(=O)NCc3ccccn3)CC2)cc1Cl,-25.1%,
O=C(Nc1cccc(Cl)c1)c1csnn1,-56.4%,
COc1ccc(CCC(=O)N2CCCCCCNC(=O)[C@@H]3CCCC[C@@H]32)cc1,14.2%,
CCc1cccc(C)c1NC(=O)Cn1ccn(-c2ccccc2)c(=O)c1=O,27.8%,

Structure (SMILES),"activity change, negative = inhibition",Potency
O=C(NCc1ccc(Cl)cc1)c1cc(-c2ccc[nH]2)n[nH]1,,31.6 µM (active)
O=c1oc2ccccc2cc1S(=O)(=O)c1cccc(Cl)c1,-19.4%,
CCc1ccccc1NC(=O)Nc1c(NC2CCCC2)c2ccccc2oc1=O,3.81%,
Clc1ccc(Cn2ncc3c(NCc4cccnc4)ncnc32)cc1,9.76%,
Cn1nc(C2CCN(C(=O)c3cccc(Cl)c3)CC2)[nH]c1=O,47.3% [at 176 µM],
O=C(OCc1cn([C@@H]2C[C@H](c3ccc(Cl)cc3)N(Cc3cccs3)C[C@H]2O)nn1)c1ccccc1,-2.55%,
NC(=O)c1cccc(NC(=O)c2cccc3cccnc23)c1,-20.1%,
Cc1oc(-c2ccccc2)nc1C(=O)NC(C1CC1)C1CC1,-4.72%,
CC(C)N(C(=O)COC(=O)/C=C/c1cccc2cccnc12)c1ccccc1,-2.31%,
Cc1cc2oc(C(=O)Nc3ccc(S(=O)(=O)N4CCCC(C)C4)cc3)cc(=O)c2cc1C (stereo unspecified),-23%,
COC(=O)c1cc(C)nc2c1c(=O)n(Cc1cccc(Cl)c1)c(=O)n2-c1ccccc1,-23.8%,
CCOc1ccc(CNS(=O)(=O)c2ccc(-c3ccc(=O)[nH]n3)o2)cc1,1.93%,
NS(=O)(=O)c1ccc(CCNc2ncnc3c2cnn3-c2ccccc2Cl)cc1,34.2%,
COc1cc(S(=O)(=O)Nc2ccccc2OC)ccc1NC(C)=O,-2.8%,
CCN(C(=O)CCc1c[nH]c2ccccc12)c1ccc(F)cc1,-27.9%,
Cc1cc(C(F)(F)F)nn1Cc1nc2c3c4c(sc3ncn2n1)CCC4,37.6%,
CCCOc1ccc(/C(O)=C2/C(=O)C(=O)N(CCN(C)C)C2c2ccc(OC)c(OC)c2)cc1 (stereo unspecified),0%,
CC(C)CCNC(=O)COC(=O)c1cc(-c2ccco2)nc2ccccc12,,6.31 µM (active)
Oc1c(Cl)cc(Cl)c(Cl)c1Cc1c(O)c(Cl)cc(Cl)c1Cl,,7.08 µM (active)
O=C(Nc1nc2c(s1)CCCC2)c1ccccc1F,-9.3%,
COc1ccc(-c2nc3ccccc3n2CCC(C)C)cc1OC,0%,
FC(F)(F)c1ccccc1-c1nc(-n2ccnc2)c2ccccc2n1,,15.8 µM (active)
CC(C)C(=O)Nc1cc(Cl)ccc1Cl,1.43%,
CSCC[C@H](NC(=O)CSc1cc(Cl)ccc1Cl)c1nc2ccccc2[nH]1,,44.7 µM (active)
COc1ccc(C(=O)CSc2nnc(NC(=O)C3CC(=O)N(c4cccc(OC)c4)C3)s2)cc1 (stereo unspecified),8.34%,
O=C(NS(=O)(=O)c1cccs1)[C@H]1O[C@@H](n2ccc(=O)[nH]c2=O)[C@H](O)[C@@H]1O,,31.6 µM (active)

Structure (SMILES),"activity change, negative = inhibition",Potency
CCOC(=O)Cn1c(=O)n(C2CCCCC2)c2nc(-c3cccc(OC)c3)nc(C(N)=O)c21,-15.8%,
COc1ccc(-c2ccccc2CN)cc1,23.2% [at 176 µM],
C=CCN(C)C(=O)C[C@@H]1c2nc(NC(=O)c3ccc(C(C)(C)C)cc3)sc2C[C@@H]2[C@](C)(CO)[C@H](O)CC[C@]21C,-2.6%,
COc1ccc(-c2nnc(SC(=O)N3c4ccccc4Sc4ccccc43)o2)cc1,,8.91 µM (active)
COC(=O)Nc1ccc(S(=O)(=O)Nc2cc(OC)nc(OC)n2)cc1,-27.3%,
O=C(OCC(=O)N1CCOCC1)c1ccc2ccccc2c1,198%,
O=C(c1ccc(C(F)(F)F)cc1)N1CCC([C@@H]2CNC[C@H]2CO)CC1,,44.7 µM (active)
O=C(c1ccc(F)c(F)c1)N1CCC([C@@H]2CNC[C@H]2CO)CC1,9.14%,
CCN(CC)CCCCNc1ncc2c(n1)N(C)C(=O)N(c1c(Cl)c(OC)cc(OC)c1Cl)C2,,34.3 µM (active)
Cn1cc(CN2CCn3c(nnc3[C@@H]3C[C@@H](O)CN3Cc3ccccc3)C2)c2ccccc21,-4.36%,
O=C(NC(=S)NC1CCCCC1)c1ccc(Cl)cc1,,2.82 µM (active)
N#CC1=C(N)OC2=C(C(=O)CC(c3ccccc3)C2)C1c1cccs1 (stereo unspecified),,11.2 µM (active)
CCc1ccc(-c2nc(SCc3ncc(-c4ccccc4)o3)n[nH]2)cc1,-7.84%,
c1ccc([C@@H]2CNC[C@H]2COCC2CC2)nc1,0.121%,
CCOC(=O)c1nc2ccccc2nc1NCc1ccc(C)cc1,-2.85%,
COC(=O)Nc1ncc(CN2CCCCC2)s1,18%,
Cn1c(=O)c2c(nc(NCc3ccccc3)n2Cc2cccc(F)c2)n(C)c1=O,9.35%,
Cc1cccc(OCC(O)CNC23CC4CC(CC(C4)C2)C3)c1 (stereo unspecified),12%,
CC1CC(=O)Nc2ccccc2N1S(=O)(=O)c1cccs1 (stereo unspecified),148%,
Cc1cc(C)cc(C(=O)NC2C(=O)N3C(C(=O)O)=C(CSc4nnc(C)s4)CSC23)c1 (stereo unspecified),,39.8 µM (active)
COC(=O)C[C@H]1C=C[C@@H](NS(=O)(=O)c2ccc(C)cc2)[C@@H](CO)O1,5.66%,
CCCc1nc(C#N)c(N2CCN(c3ccccc3)CC2)o1,-22.7%,
CCCC1CCC(=NNC(=S)NCCc2ccccc2)CC1 (stereo unspecified),,44.7 µM (active)
